Growth data for 18 compounds are collected here from PubChem BioAssay (NCI).

SMILES strings stand for the structures. About 83,000 compounds went through this panel and 20% of them were active in at least one assay; those are over-represented in the sample as a whole.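 Growth was measured after 48 h exposure to one concentration of compound in 96-well plates. Values under 10 count as active.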 Unmarked numbers belong to inactive results. Calls of active or inactive are those of the source.

Test systems include T-47D breast; BT-549 breast; MDA-MB-435 melanoma; MCF7 breast; HCT-116 colon; HCC-2998 colon; KM12 colon; SW-620 colon.
Common to all, as to test: NCI-60 one-dose screen, 48 h (100 = growth as untreated, 0 = no growth, -100 = all killed)
What all share (conditions): 10 µM unless noted

Take `Oc1ccc2ccccc2c1/C=N\Nc1ccccn1`: the growth in the test on T-47D breast was 7.06% (active); in the test with BT-549 breast, 22.2%; with MDA-MB-435 melanoma, 25.1%; with MCF7 breast it was 2.43% (active); with HCT-116 colon, 1.72% (active); with HCC-2998 colon, 21%. For the same compound, the growth with KM12 colon was 29.7%.
For `COc1cc(-c2nn(-c3ccc(NC(=O)c4ccc(Cl)c(C(F)(F)F)c4)cc3)cc2-c2ccncc2)ccc1Cl`, the growth is 26.7% with T-47D breast; 24.3% in the test on MDA-MB-435 melanoma; 6.21% (active) with SW-620 colon; 21% in the test on MCF7 breast; 9.19% (active) in the test with HCT-116 colon; 31.8% in the test with HCC-2998 colon.
In the case of `Cc1c(Cc2ccccc2)c(=O)oc2c(C)c(OCc3n[nH]c(=S)o3)ccc12`, the growth is 53.1% with T-47D breast; 96.9% in the test with BT-549 breast; -7.67% (active) in the test with SW-620 colon; 14.5% in the test with MCF7 breast; 6.37% (active) with HCT-116 colon; 94.9% in the test with HCC-2998 colon. Besides, in the test on KM12 colon, the growth is 43.1%.
For `O=C1NCCN1/N=C/c1c(Cl)nc2n1CCS2`, the growth with T-47D breast was 119%; with BT-549 breast, 97.7%; with SW-620 colon, 103%; in the test with MCF7 breast, 106%; in the test with HCT-116 colon, 93.5%; in the test on HCC-2998 colon it was 111%. Besides, in the test on KM12 colon, the growth was 101%.
On to `CC(=O)N1CCN(CCNC(=O)n2cc(-c3ccncc3)c(-c3ccc(O)c(Cl)c3)n2)CC1`, for which the growth in the test on T-47D breast was 112%; with MDA-MB-435 melanoma, 103%; in the test with SW-620 colon, 130%; with MCF7 breast it was 102%; in the test with HCT-116 colon, 111%; in the test with HCC-2998 colon, 118%. In addition, the growth in the test on KM12 colon is 103%.
Regarding `COc1ccc(C(=O)NCCNc2nccc(-c3c(-c4ccc(F)cc4)nc4sccn34)n2)cc1`, the growth is 58.2% in the test with T-47D breast; 43.6% with MDA-MB-435 melanoma; 52.3% with SW-620 colon; 25.1% with MCF7 breast; 31.8% with HCT-116 colon; 97% in the test with HCC-2998 colon.
As to `CC1(C)N=C(N)N=C(N)N1c1cccc(CCCCOc2ccccc2)c1`, the growth in the test with T-47D breast was 37.7%; in the test on BT-549 breast it was 35.7%; in the test with SW-620 colon, 12.6%; in the test with MCF7 breast, 1.62% (active); in the test with HCT-116 colon, 11.3%; with HCC-2998 colon, 27.1%. The growth in the test with KM12 colon was 15.9%.
As for `COc1cc(/C(=C2/O[C@@H]([C@H]3COC(C)(C)O3)[C@H]3OC(C)(C)O[C@@H]23)c2ccc3c(c2)OCO3)cc(OC)c1OC`, the growth with T-47D breast is 55.9%; with BT-549 breast, 79.5%; in the test with MCF7 breast, 44.5%; in the test on HCT-116 colon it was 9.6% (active); in the test on KM12 colon, 63.6%.
`O=C(Nc1ccc(-n2cc(-c3ccncc3)c(-c3ccc(Cl)c(O)c3)n2)cc1)Nc1ccc(Cl)c(C(F)(F)F)c1`: the growth is 4.31% (active) in the test with T-47D breast; -37.7% (active) in the test on MDA-MB-435 melanoma; 11% in the test with SW-620 colon; -0.973% (active) in the test with MCF7 breast; -15.8% (active) with HCT-116 colon; 0.686% (active) in the test with HCC-2998 colon. In addition, the growth in the test with KM12 colon was 1.21% (active).
Consider `COc1cc(-c2nn(-c3ccc(NC(=O)Nc4cc(C(F)(F)F)cc(C(F)(F)F)c4)cc3)cc2-c2ccncc2)ccc1Cl`, for which the growth was 8.74% (active) with T-47D breast; 0.886% (active) in the test on MDA-MB-435 melanoma; 13.9% in the test on SW-620 colon; -4.41% (active) in the test with MCF7 breast; -11% (active) in the test with HCT-116 colon; -7.63% (active) with HCC-2998 colon. Moreover, the growth with KM12 colon was 0.412% (active).
Take `O=c1c2c(c3ccccc3n1-c1ccccc1)NC(=S)NC2c1ccccc1` (configuration not stated): the growth with T-47D breast was 59.9%; in the test with MDA-MB-435 melanoma it was 111%; with SW-620 colon it was 107%; in the test with MCF7 breast, 42.3%; with HCT-116 colon, 96.1%; with HCC-2998 colon, 98.8%. The growth in the test with KM12 colon was 104%.
As for `CC(CCN1CCN(CCC(C)CC(C)(C)C)C1CC(C)CC(C)(C)C)CC(C)(C)C` (configuration not stated), the growth was 91.8% with T-47D breast; 104% with MDA-MB-435 melanoma; 89.4% in the test with SW-620 colon; 95.7% with MCF7 breast; 60.9% in the test with HCT-116 colon; 78.2% with HCC-2998 colon. In the test with KM12 colon, the growth is 91%.
On to `Cc1nc(NC(=O)NC2CCCCC2)sc1C(=O)NN`, for which the growth in the test with T-47D breast is 112%; in the test on MDA-MB-435 melanoma, 115%; in the test with SW-620 colon, 106%; in the test on MCF7 breast it was 105%; in the test on HCT-116 colon it was 83.8%; in the test on HCC-2998 colon, 162%. Further, the growth in the test on KM12 colon was 102%.
As to `C=CC1CN2CCC1CC2C(O)c1ccnc2ccc(OC)cc12` (configuration not stated), the growth in the test on T-47D breast is 102%; with MDA-MB-435 melanoma, 100%; with SW-620 colon, 105%; in the test on MCF7 breast, 91%; in the test on HCT-116 colon, 49.8%; in the test on HCC-2998 colon, 155%. Moreover, in the test with KM12 colon, the growth was 112%.
Consider `CC([C@H]1CC=C2C3CCC4=C[C@@H](N(C)C)CC[C@]4(C)C3CC[C@@]21C)N(C)C` (some centres not stated), for which the growth in the test on T-47D breast is 29.1%; in the test with BT-549 breast it was 90.5%; in the test with SW-620 colon it was 9.89% (active); in the test with MCF7 breast, 34.9%; in the test with HCT-116 colon, -57% (active); with HCC-2998 colon, 49.6%. Also, in the test on KM12 colon, the growth was 30.6%.
For `COC(=O)c1cc(O)c2cc3c(cc2c1-c1cc(OC)c(OC)c(OC)c1)OCO3`, the growth was 25.9% in the test on T-47D breast; 2.84% (active) with MDA-MB-435 melanoma; 17.8% in the test with SW-620 colon; 21.9% with MCF7 breast; 20.8% in the test on HCT-116 colon; 52.3% in the test with HCC-2998 colon. The growth with KM12 colon was 25.7%.
As to `CC(=O)NNC(=O)c1sc(NC(C)=O)nc1C`, the growth is 76.5% with T-47D breast; 110% with MDA-MB-435 melanoma; 96.9% in the test on SW-620 colon; 87.4% in the test with MCF7 breast; 90.5% with HCT-116 colon; 73.8% in the test with HCC-2998 colon. Besides, the growth with KM12 colon was 105%.
As to `COc1cc(-c2nn(-c3ccc(NC(=O)Nc4ccc(Cl)c(Cl)c4)cc3)cc2-c2ccncc2)ccc1Cl`, the growth in the test with T-47D breast was 47.5%; with MDA-MB-435 melanoma it was 29.1%; in the test with SW-620 colon it was 35.2%; in the test on MCF7 breast it was 28.4%; with HCT-116 colon it was 13.4%; in the test on HCC-2998 colon, 21.8%. Further, the growth in the test with KM12 colon was 16.1%.
